Compound activity deposited in PubChem BioAssay by Buhrlage Lab, Dana-Farber Cancer Institute and Novartis Institutes for BioMedical Research (Cambridge, Mass).
Shown are actives, neighbours in structure and some others; about 14% of the full set was active somewhere.
USP28 inh: inhibitors of human USP28 deubiquitinase; inhibition, % at 25 µM; 47,000 tested, 3% active; purified USP28, Ub-rhodamine cleavage fluorescence, 30 min; Q96RU2
USP8 inh: inhibitors of human USP8 deubiquitinase; P40818; purified USP8, Ub-rhodamine cleavage fluorescence, 30 min; inhibition, % at 20 µM; 47,000 tested, 4.2% active
USP30 inh: inhibitors of human USP30 deubiquitinase; 47,000 tested, 5.3% active; inhibition, % at 25 µM; purified USP30, Ub-rhodamine cleavage fluorescence
Target sequence (Q70CQ3 whole entry, looked up): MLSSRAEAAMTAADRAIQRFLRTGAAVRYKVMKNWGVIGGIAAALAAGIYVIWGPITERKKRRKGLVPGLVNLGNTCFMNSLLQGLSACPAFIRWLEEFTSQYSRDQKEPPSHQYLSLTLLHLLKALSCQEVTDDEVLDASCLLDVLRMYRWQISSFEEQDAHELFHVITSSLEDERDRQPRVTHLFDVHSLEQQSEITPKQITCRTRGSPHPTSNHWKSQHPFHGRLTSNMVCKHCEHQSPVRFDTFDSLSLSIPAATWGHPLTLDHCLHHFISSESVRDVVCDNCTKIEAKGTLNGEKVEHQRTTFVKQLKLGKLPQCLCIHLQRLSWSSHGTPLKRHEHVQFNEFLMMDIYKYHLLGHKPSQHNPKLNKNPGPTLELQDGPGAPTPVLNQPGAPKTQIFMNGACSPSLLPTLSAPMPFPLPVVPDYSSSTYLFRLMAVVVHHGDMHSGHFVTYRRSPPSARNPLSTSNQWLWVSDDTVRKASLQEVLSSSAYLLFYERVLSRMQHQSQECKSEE
USP17 block: human USP17-like deubiquitinase inhibition; A8MUK1; AID 1645855; purified USP17, Ub-rhodamine cleavage fluorescence, 3 h; 47,000 tested, 6.5% active; inhibition, % at 50 µM
USP10 inh: human USP10 deubiquitinase inhibition; 47,000 tested, 1.1% active; inhibition, % at 20 µM; purified USP10, Ub-rhodamine fluorescence, 60 min
* marks the source's active call; other numbers are inactive results. Rule as the data show it: active = inhibition above about 30%; inactive = the rest.

How did COc1ccc(OC)c(CCN2C(=O)CCC2(C)C(=O)NCc2ccccc2)c1 (centres undefined) do in these assays?
USP28 inh: -19.8; USP8 inh: -7.6; USP30 inh: -6.8; USP17 block: -8.5; USP10 inh: 0.2

How did COc1ccc(-c2nn(-c3ccccc3)cc2/C=C/C(=O)Nc2ccc(C(C)=O)cc2)cc1OC do in these assays?
USP28 inh: 48.1*; USP8 inh: 30.0; USP30 inh: 83.5*; USP17 block: 55.2*; USP10 inh: 6.7

Results for COc1ccc(Sc2nnc(C)c3nnn(Cc4ccc(F)cc4)c23)cc1 ?
USP28 inh: 17.0; USP8 inh: -107.3; USP30 inh: 28.5; USP17 block: 32.1*; USP10 inh: 8.2

How did Cc1sc(NC(=O)C2CCCC2)nc1-c1ccc2c(c1)CCN2C(=O)CC(C)(C)C do in these assays?
USP28 inh: -40.9; USP8 inh: -21.7; USP30 inh: -484.5; USP17 block: -40.1; USP10 inh: -5.3

How did Cc1ccc(-n2nnnc2-c2cnc(C)nc2-c2ccc(Cl)cc2)cc1 do in these assays?
USP28 inh: -4.7; USP8 inh: -11.8; USP30 inh: 1.0; USP17 block: -0.9; USP10 inh: -1.3

What do the screens show for `Cc1cc(CCC2CN(C(=O)c3ccc4n[nH]nc4c3)CCO2)ncn1` (centres undefined)?
USP28 inh: -8.8; USP8 inh: -5.3; USP30 inh: -12.9; USP17 block: -2.2; USP10 inh: -2.4

What do the screens show for `Cc1ccc2c(c1)[C@H]1C[C@H]([C@H](O)[C@@H](CO)O1)N2Cc1ccccc1`?
USP28 inh: 9.9; USP8 inh: 14.3; USP30 inh: 15.0; USP17 block: 4.1; USP10 inh: -2.9

What do the screens show for `Cc1c(C(=O)N2CCOCC2)nnn1-c1cccc2c1CCN(Cc1ccncc1)C2`?
USP28 inh: -6.6; USP8 inh: 9.4; USP30 inh: -11.7; USP17 block: -0.1; USP10 inh: -5.3

What do the screens show for `Cc1ccc(-c2noc(Cn3c(=O)[nH]c4cc5c(cc4c3=O)OCO5)n2)cc1`?
USP28 inh: 3.9; USP8 inh: 55.0*; USP30 inh: -31.6; USP17 block: 2.3; USP10 inh: 8.6

What do the screens show for `Cc1nc(C2(NC(=O)Nc3ccc(F)cc3F)CCCC2)no1`?
USP28 inh: -15.0; USP8 inh: -3.9; USP30 inh: -13.1; USP17 block: -17.1; USP10 inh: -3.5

What do the screens show for `Cc1ccc(-c2csc(-c3nnn(-c4cccc(Cl)c4)c3N)n2)cc1`?
USP28 inh: -0.8; USP8 inh: 42.4*; USP30 inh: -15.6; USP17 block: -3.7; USP10 inh: 0.6

How did Cc1cc(C(=O)N2CCOCC2)c(C)n1-c1ccc(O)cc1 do in these assays?
USP28 inh: 8.7; USP8 inh: 94.4*; USP30 inh: 17.0; USP17 block: 86.0*; USP10 inh: 10.3

What do the screens show for `CCOc1ccc(CNC(=O)CCn2cnc3ccccc3c2=O)cc1`?
USP28 inh: -5.3; USP8 inh: 63.8*; USP30 inh: 3.4; USP17 block: -105.9; USP10 inh: -1.3

What do the screens show for `Cc1cc(C)cc(NC(=O)c2c(C)oc3nc[nH]c(=O)c23)c1`?
USP28 inh: 4.5; USP8 inh: 8.7; USP30 inh: -8.6; USP17 block: 33.4*; USP10 inh: 16.1

How did O=C(Cn1c(=O)n(Cc2ccccc2)c(=O)c2ccccc21)OCc1ccccc1 do in these assays?
USP28 inh: -4.2; USP8 inh: 14.4; USP30 inh: 3.8; USP17 block: 4.5; USP10 inh: 11.7

How did Cc1ccc(S(=O)(=O)Nc2ccc(O)c(S(=O)(=O)c3ccc(C)cc3)c2)cc1 do in these assays?
USP28 inh: 25.4; USP8 inh: 33.0*; USP30 inh: 19.7; USP17 block: 10.2; USP10 inh: 13.4

Results for COc1cc(C2CCN(C(=O)c3cccc4ccccc34)CC2)on1 ?
USP28 inh: 0.0; USP8 inh: 7.9; USP30 inh: 8.8; USP17 block: -0.2; USP10 inh: -1.7

Results for O=C(Nc1ccc(Br)cc1)C1C2C=CC3(O2)C1C(=O)N(CCCN1CCOCC1)C3C(=O)NC1CCCCC1 (centres undefined) ?
USP28 inh: 2.4; USP8 inh: -85.6; USP30 inh: 6.6; USP17 block: -17.8; USP10 inh: -2.7

What do the screens show for `CCC1OC(O)(C(C)C(O)C(C)C2OC(=O)/C(C)=C/C(C)=CC(C)C(O)C(C)C/C(C)=C/C=C/C2OC)CC(OC(=O)/C=C/C(=O)NC2=C(O)CCC2=O)C1C` (centres undefined)?
USP28 inh: 33.8*; USP8 inh: 17.1; USP30 inh: 12.1; USP17 block: 74.2*; USP10 inh: 38.6*

What do the screens show for `Cc1cc(Br)ccc1NC(=O)CSc1nc2c(cc1C#N)C(=O)CCC2`?
USP28 inh: -9.1; USP8 inh: 7.7; USP30 inh: -14.9; USP10 inh: 6.6

Results for O=C(CC(c1cccc(F)c1)n1cccc1)Nc1ccc2c(c1)OCO2 (centres undefined) ?
USP28 inh: 8.1; USP8 inh: 44.8*; USP30 inh: 0.0; USP17 block: 21.6; USP10 inh: 6.8

What do the screens show for `CC(=O)c1cccc(NC(=O)c2ccc3noc(-c4ccc(F)cc4)c3c2)c1`?
USP28 inh: 9.4; USP8 inh: -42.0; USP30 inh: 41.3*; USP17 block: 0.0; USP10 inh: -0.2

What do the screens show for `CCc1cnc(N2C[C@H]3C[C@H](C(=O)NC4CCC4)[C@@H](C2)O3)nc1`?
USP28 inh: 1.8; USP8 inh: -40.1; USP30 inh: 2.8; USP17 block: -0.7; USP10 inh: -0.7

How did Cc1oc(C2CC2)cc1C(=O)N1CCC2(CC1)CC1(CO2)Nc2ccccc2-n2cccc21 (centres undefined) do in these assays?
USP28 inh: 16.7; USP8 inh: 92.5*; USP30 inh: -4.8; USP17 block: 71.5*; USP10 inh: 3.9

What do the screens show for `Cc1sc2ncnc(OCc3ccc(F)cc3Cl)c2c1C`?
USP28 inh: 57.6*; USP8 inh: 20.2; USP30 inh: -4.9; USP17 block: 14.0; USP10 inh: -6.8

What do the screens show for `C[C@@]12C[C@H](c3ccccc3)N(S(=O)(=O)c3ccccc3)[C@@H]1CCC[C@H](O)[C@@H]2O`?
USP28 inh: 11.9; USP8 inh: 9.3; USP30 inh: 22.8; USP17 block: 18.0; USP10 inh: 0.1

What do the screens show for `Cc1nnc(Nc2cccc(C3CCCNC3)n2)s1` (centres undefined)?
USP28 inh: 12.0; USP8 inh: -38.8; USP30 inh: 23.3; USP17 block: 1.7; USP10 inh: 1.8

What do the screens show for `Cc1ccc(C(C)NC(=O)c2cccc(-c3cnc(N4CCCC4)nc3)c2)cc1` (centres undefined)?
USP28 inh: -5.9; USP8 inh: 2.3; USP30 inh: -10.3; USP17 block: 11.0; USP10 inh: 4.2

What do the screens show for `Cc1ccc(-c2ccc(N3CCOCC3)nn2)cc1S(=O)(=O)N1CCOCC1`?
USP28 inh: -6.5; USP8 inh: -7.9; USP30 inh: inactive; USP10 inh: -2.8

What do the screens show for `Cc1ccc(Cl)cc1NC(=O)Cn1c(=O)n(CCC(=O)NCc2ccco2)c(=O)c2ccccc21`?
USP28 inh: 15.3; USP8 inh: 63.8*; USP30 inh: 32.5*; USP17 block: 15.4; USP10 inh: 56.4*
